# Test results from PubChem BioAssay AID1159580 (chemical genetic matrix, 2015).
# Screen size: about 5,500 compounds; about 2,000 (36%) were called active. Not shown: some 18% with an inconclusive outcome. The list shows a part of the results. Unmarked numbers belong to inactive results. Rule as the data show it: active = normalized growth mostly below about 0.91 (no sharp cut-off); inconclusive = no clear call, values can overlap the other calls; inactive = mostly above about 0.92.
# Assay: chemical genetic growth profiling, strain panel (AID 1159580);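 also: tested at 20 µM; growth read once vehicle control cultures reached saturation at 30 °C; 1 = growth at the plate median or of vehicle wells; lower values mean less growth of the strain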
# Conditions: S. cerevisiae deletion strains, growth OD
# [1] = locus YCL061C, strain MRC1, stronger effect = lower value
# [2] = locus YJL187C, strain SWE1, stronger effect = lower value
smiles,measurement,setting,value
Cc1cc(=O)oc2cc(O)cc(O)c12,normalized growth,"locus YAL021C, strain ccr4, stronger effect = lower value",0.968
same,normalized growth,"locus YAL026C, strain drs2, stronger effect = lower value",0.96
same,normalized growth,"locus YAL030W, strain snc1, stronger effect = lower value",0.952
same,normalized growth,"locus YBL061C, strain skt5, stronger effect = lower value",0.958
same,normalized growth,"locus YBR009C, strain hhf1, stronger effect = lower value",0.949
same,normalized growth,"locus YBR023C, strain chs3, stronger effect = lower value",0.949
same,normalized growth,"locus YBR171W, strain sec66, stronger effect = lower value",0.965
same,normalized growth,"locus YBR231C, strain swc5, stronger effect = lower value",0.975
same,normalized growth,"locus YBR279W, strain paf1, stronger effect = lower value",0.969
same,normalized growth,"locus YCL011C, strain gbp2, stronger effect = lower value",0.95
same,normalized growth,"locus YCL016C, strain dcc1, stronger effect = lower value",0.966
same,normalized growth,[1],0.983
same,normalized growth,"locus YCL069W, strain vba3, stronger effect = lower value",0.965
same,normalized growth,"locus YCR088W, strain abp1, stronger effect = lower value",0.958
same,normalized growth,"locus YDL005C, strain med2, stronger effect = lower value",0.961
same,normalized growth,"locus YDL040C, strain nat1, stronger effect = lower value",0.958
same,normalized growth,"locus YDR001C, strain nth1, stronger effect = lower value",0.957
same,normalized growth,"locus YDR069C, strain doa4, stronger effect = lower value",0.941
same,normalized growth,"locus YDR137W, strain rgp1, stronger effect = lower value",0.962
same,normalized growth,"locus YDR159W, strain sac3, stronger effect = lower value",0.932
same,normalized growth,"locus YDR195W, strain ref2",0.925
same,normalized growth,"locus YDR297W, strain sur2, stronger effect = lower value",0.96
same,normalized growth,"locus YDR334W, strain swr1, stronger effect = lower value",0.948
same,normalized growth,"locus YDR335W, strain msn5, stronger effect = lower value",0.978
same,normalized growth,"locus YDR392W, strain spt3, stronger effect = lower value",0.938
same,normalized growth,"locus YEL003W, strain gim4, stronger effect = lower value",0.978
same,normalized growth,"locus YEL037C, strain rad23, stronger effect = lower value",0.929
same,normalized growth,"locus YEL061C, strain CIN8 (second series), stronger effect = lower value",0.951
same,normalized growth,"locus YER015W, strain faa2, stronger effect = lower value",0.998
same,normalized growth,"locus YER016W, strain bim1, stronger effect = lower value",0.965
same,normalized growth,"locus YER111C, strain swi4, stronger effect = lower value",0.949
same,normalized growth,"locus YER155C, strain BEM2 (second series), stronger effect = lower value",0.932
same,normalized growth,"locus YFR010W, strain ubp6, stronger effect = lower value",0.943
same,normalized growth,"locus YGL167C, strain pmr1, stronger effect = lower value",0.943
same,normalized growth,"locus YGL173C, strain kem1, stronger effect = lower value",0.97
same,normalized growth,"locus YGL227W, strain vid30, stronger effect = lower value",0.95
same,normalized growth,"locus YGL240W, strain doc1, stronger effect = lower value",0.971
same,normalized growth,"locus YGL253W, strain hxk2, stronger effect = lower value",0.995
same,normalized growth,"locus YHR013C, strain ard1, stronger effect = lower value",0.948
same,normalized growth,"locus YHR027C, strain rpn1, stronger effect = lower value",0.964
same,normalized growth,"locus YHR142W, strain chs7, stronger effect = lower value",0.94
same,normalized growth,"locus YJL092W, strain hpr5, stronger effect = lower value",0.969
same,normalized growth,"locus YJL095W, strain BCK1 (second series), stronger effect = lower value",0.974
same,normalized growth,"locus YJL115W, strain asf1, stronger effect = lower value",0.958
same,normalized growth,"locus YJL129C, strain trk1, stronger effect = lower value",0.946
same,normalized growth,"locus YJL154C, strain vps35, stronger effect = lower value",0.971
same,normalized growth,"locus YJL164C, strain tpk1, stronger effect = lower value",0.978
same,normalized growth,"locus YJL166W, strain qcr8, stronger effect = lower value",0.983
same,normalized growth,[2],0.968
same,normalized growth,"locus YKL160W, strain elf1, stronger effect = lower value",0.981
same,normalized growth,"locus YKR026C, strain gcn3, stronger effect = lower value",0.944
same,normalized growth,"locus YKR091W, strain srl3, stronger effect = lower value",0.962
same,normalized growth,"locus YLL001W, strain dnm1, stronger effect = lower value",0.948
same,normalized growth,"locus YLL026W, stronger effect = lower value",0.97
same,normalized growth,"locus YLL041C, strain sdh2, stronger effect = lower value",0.977
same,normalized growth,"locus YLR027C, strain aat2, stronger effect = lower value",0.945
same,normalized growth,"locus YLR221C, strain rsa3, stronger effect = lower value",0.977
same,normalized growth,"locus YLR258W, strain gsy2, stronger effect = lower value",0.966
same,normalized growth,"locus YLR262C, strain YPT6 (second series), stronger effect = lower value",0.977
same,normalized growth,"locus YLR320W, strain mms22, stronger effect = lower value",0.962
same,normalized growth,"locus YLR342W, strain FKS1, stronger effect = lower value",0.958
same,normalized growth,"locus YLR357W, strain rsc2, stronger effect = lower value",0.939
same,normalized growth,"locus YLR370C, strain arc18, stronger effect = lower value",0.932
same,normalized growth,"locus YLR384C, strain iki3, stronger effect = lower value",0.957
same,normalized growth,"locus YML120C, strain ndi1, stronger effect = lower value",0.954
same,normalized growth,"locus YMR058W, strain fet3, stronger effect = lower value",0.967
same,normalized growth,"locus YMR125W, strain sto1, stronger effect = lower value",0.935
same,normalized growth,"locus YMR129W, stronger effect = lower value",0.969
same,normalized growth,"locus YMR205C, strain PFK2, stronger effect = lower value",0.932
same,normalized growth,"locus YMR231W, strain pep5, stronger effect = lower value",1
same,normalized growth,"locus YNL071W, strain lat1, stronger effect = lower value",0.972
same,normalized growth,"locus YNL209W, strain ssb2, stronger effect = lower value",0.965
same,normalized growth,"locus YNL248C, strain rpa49, stronger effect = lower value",0.996
same,normalized growth,"locus YNL322C, strain KRE1 (second series), stronger effect = lower value",0.95
same,normalized growth,"locus YNR049C, strain mso1, stronger effect = lower value",0.954
same,normalized growth,"locus YOR001W, strain rrp6, stronger effect = lower value",0.979
same,normalized growth,"locus YOR070C, strain gyp1, stronger effect = lower value",0.973
same,normalized growth,"locus YOR080W, strain dia2, stronger effect = lower value",0.965
same,normalized growth,"locus YOR083W, strain WHI5, stronger effect = lower value",0.988
same,normalized growth,"locus YOR106W, strain vam3, stronger effect = lower value",0.964
same,normalized growth,"locus YOR265W, strain rbl2, stronger effect = lower value",0.976
same,normalized growth,"locus YOR270C, strain vph1, stronger effect = lower value",0.894
same,normalized growth,"locus YOR290C, strain snf2, stronger effect = lower value",0.939
same,normalized growth,"locus YPL051W, strain arl3, stronger effect = lower value",0.982
same,normalized growth,"locus YPL078C, strain atp4, stronger effect = lower value",0.969
same,normalized growth,"locus YPL106C, strain sse1, stronger effect = lower value",0.927
same,normalized growth,"locus YPL240C, strain hsp82, stronger effect = lower value",0.985
CCCCCCc1cc2c(C)cc(=O)oc2cc1O,normalized growth,"locus YAL013W, strain DEP1, stronger effect = lower value",0.979
same,normalized growth,"locus YBR229C, strain ROT2, stronger effect = lower value",0.895 (active)
same,normalized growth,[1],0.968
same,normalized growth,"locus YDL101C, strain DUN1, stronger effect = lower value",1.02
same,normalized growth,"locus YDL134C, strain PPH21, stronger effect = lower value",0.976
same,normalized growth,"locus YDR150W, strain NUM1, stronger effect = lower value",0.996
same,normalized growth,"locus YEL061C, strain CIN8, stronger effect = lower value",0.966
same,normalized growth,"locus YGR078C, strain PAC10, stronger effect = lower value",0.996
same,normalized growth,"locus YGR229C, strain SMI1, stronger effect = lower value",0.976
same,normalized growth,"locus YHR030C, strain SLT2, stronger effect = lower value",0.922
same,normalized growth,"locus YHR087W, strain rtc3, stronger effect = lower value",0.725 (active)
same,normalized growth,[2],0.938
same,normalized growth,"locus YJR043C, strain POL32, stronger effect = lower value",1.03
same,normalized growth,"locus YJR075W, strain HOC1, stronger effect = lower value",0.888 (active)
same,normalized growth,"locus YKL190W, strain CNB1, stronger effect = lower value",0.959
same,normalized growth,"locus YLR039C, strain RIC1, stronger effect = lower value",0.721 (active)
same,normalized growth,"locus YLR058C, strain SHM2 (second series), stronger effect = lower value",0.981
same,normalized growth,"locus YLR085C, strain ARP6, stronger effect = lower value",0.864
same,normalized growth,"locus YLR262C, strain YPT6, stronger effect = lower value",0.782 (active)
same,normalized growth,"locus YML094W, strain GIM5, stronger effect = lower value",0.918
same,normalized growth,"locus YMR219W, strain ESC1, stronger effect = lower value",0.973
same,normalized growth,"locus YMR263W, strain SAP30, stronger effect = lower value",0.976
same,normalized growth,"locus YMR307W, strain GAS1, stronger effect = lower value",0.803
same,normalized growth,"locus YNL153C, strain GIM3, stronger effect = lower value",0.965
same,normalized growth,"locus YNL298W, strain CLA4 (second series), stronger effect = lower value",0.942
same,normalized growth,"locus YNL322C, strain KRE1, stronger effect = lower value",0.989
same,normalized growth,"locus YNR030W, strain Alg12, stronger effect = lower value",0.927
same,normalized growth,"locus YOL006C, strain TOP1, stronger effect = lower value",0.863
same,normalized growth,"locus YPL055C, strain LGE1, stronger effect = lower value",0.896
same,normalized growth,"locus YPL241C, strain CIN2, stronger effect = lower value",0.932
same,normalized growth,"locus YPR135W, strain CTF4, stronger effect = lower value",0.792
